About 2,100 (0.53%) of roughly 400,000 compounds were called active. Inconclusive results (about 14%) are left out. The rule behind the calls is not given here. For the sample, actives were picked, then their nearest neighbours and some compounds at random.
These molecules were tested against Ataxin-2 (Homo sapiens) (UniProt Q99700) (assay: qHTS for Inhibitors of ATXN expression.).
Assay type: functional

Chain of Ataxin-2 (Homo sapiens) (Q99700 whole entry): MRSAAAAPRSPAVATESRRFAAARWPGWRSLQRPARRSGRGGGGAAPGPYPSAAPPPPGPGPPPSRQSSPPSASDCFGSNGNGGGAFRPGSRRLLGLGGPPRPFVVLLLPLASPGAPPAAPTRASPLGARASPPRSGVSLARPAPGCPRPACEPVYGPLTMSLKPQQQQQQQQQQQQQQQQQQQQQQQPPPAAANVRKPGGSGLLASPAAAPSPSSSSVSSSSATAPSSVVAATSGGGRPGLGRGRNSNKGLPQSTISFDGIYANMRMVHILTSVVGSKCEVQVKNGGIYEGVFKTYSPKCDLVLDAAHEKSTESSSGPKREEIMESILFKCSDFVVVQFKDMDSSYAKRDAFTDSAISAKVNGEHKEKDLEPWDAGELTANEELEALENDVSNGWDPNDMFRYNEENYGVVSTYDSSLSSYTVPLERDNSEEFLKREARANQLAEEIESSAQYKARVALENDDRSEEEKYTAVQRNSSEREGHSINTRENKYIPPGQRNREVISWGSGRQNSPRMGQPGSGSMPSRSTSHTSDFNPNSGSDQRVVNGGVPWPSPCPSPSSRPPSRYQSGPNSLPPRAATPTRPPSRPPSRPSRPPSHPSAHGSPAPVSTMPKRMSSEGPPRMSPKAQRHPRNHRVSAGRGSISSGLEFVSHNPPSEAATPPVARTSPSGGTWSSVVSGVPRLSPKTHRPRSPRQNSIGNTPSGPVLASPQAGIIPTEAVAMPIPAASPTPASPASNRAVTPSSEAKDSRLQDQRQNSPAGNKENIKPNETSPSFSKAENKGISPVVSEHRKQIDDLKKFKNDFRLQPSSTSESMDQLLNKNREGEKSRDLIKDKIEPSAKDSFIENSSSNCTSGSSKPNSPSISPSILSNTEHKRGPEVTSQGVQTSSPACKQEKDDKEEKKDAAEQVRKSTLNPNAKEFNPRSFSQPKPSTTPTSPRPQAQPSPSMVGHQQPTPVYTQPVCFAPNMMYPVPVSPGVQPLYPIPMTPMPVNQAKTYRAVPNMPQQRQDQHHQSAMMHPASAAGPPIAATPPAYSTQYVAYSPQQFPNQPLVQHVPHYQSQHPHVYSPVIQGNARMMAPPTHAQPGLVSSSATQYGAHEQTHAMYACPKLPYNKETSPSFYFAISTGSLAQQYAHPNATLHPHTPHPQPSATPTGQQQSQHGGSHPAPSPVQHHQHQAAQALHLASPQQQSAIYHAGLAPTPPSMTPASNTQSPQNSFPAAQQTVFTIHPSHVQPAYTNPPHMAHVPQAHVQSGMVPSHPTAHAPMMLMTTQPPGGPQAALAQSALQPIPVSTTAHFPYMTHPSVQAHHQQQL

Row | SMILES | Potency
1 | COc1ccc(-c2nc3ccc(C(=O)NCC(OC)OC)cc3nc2-c2ccc(OC)cc2)cc1 | inactive
2 | COc1cc(/C=C/C(=O)O)ccc1OS(=O)(=O)c1cc(C)ccc1C | inactive
3 | COc1cccc(C(=O)/C=C/c2ccc(OCC#N)c(OC)c2)c1 | 31.6 µM (active)
4 | CCN(CC)C(=O)Cn1cc(C(=O)C(=O)N2CC=C(c3ccccc3)CC2)c2ccccc21 | inactive
5 | O=C(Nc1ccccc1)NN(C(=O)CCl)c1ccccc1 | 22.4 µM (active)
6 | Cc1ccc(C)c(N2CCN(C(=O)CCC(=O)Nc3ccc4nc(N5CCCCC5)cc(C)c4c3)CC2)c1 | inactive
7 | COc1ccccc1NC(=O)CSc1nnc(-c2ccoc2C)o1 | inactive
8 | CC(C)Cc1ccc(C(C)CC2=CCC(CN(C)C)C2=O)cc1 (stereo not given) | 22.4 µM (active)
9 | CCN1C(=O)/C(=C2/Sc3ccccc3N2CC)S/C1=N\c1nc[nH]n1 | inactive
10 | COc1ccc(CCn2c(=S)[nH]c3cc(C(=O)N4CCOCC4)ccc3c2=O)cc1OC | inactive
11 | CCN(c1ccc(OCC(=O)OCC(=O)Nc2ccc(F)c(F)c2F)cc1)S(=O)(=O)c1ccccc1 | inactive
12 | O=C1C=CC(=O)N1CCNc1ncc(C(F)(F)F)cc1Cl | 35.5 µM (active)
13 | Cc1ccccc1N1CC(c2nc3ccccc3n2CCC2CCCCC2)CC1=O (stereo not given) | 35.5 µM (active)
14 | COc1cccc(C2NC(=O)CCC2[N+](=O)[O-])c1 (stereo not given) | inactive
15 | COC(=O)c1cc2c(=O)c3ccccc3oc2nc1/C=C/N(C)C | inactive
16 | O=C(NCCOC(=O)c1ccccc1)c1ccccc1 | inactive
17 | CCc1ccc(-c2cc(C(F)(F)F)n3nc(C(=O)Nc4c(C)nn(Cc5ccccc5Cl)c4C)cc3n2)s1 | inactive
18 | CC1CCc2sc(C(=O)OCC(=O)NC(C)C)cc2C1 (stereo not given) | inactive
19 | CCOC(=O)c1c(NC(=O)c2ccc(S(=O)(=O)N(C)C3CCCCC3)cc2)sc2c1CCN(C(C)C)C2 | inactive
20 | COc1ccc2cc(-c3cc(C(=O)OCC(=O)NC4CCS(=O)(=O)C4)c4ccccc4n3)ccc2c1 (stereo not given) | inactive
21 | CCOCCCn1c(=N)c(C(=O)NC(C)c2ccccc2)cc2c(=O)n3cccc(C)c3nc21 (stereo not given) | inactive
22 | CCOc1cc(CNC(C)(C)CO)cc(Br)c1OCc1ccc(Cl)cc1Cl | 39.8 µM (active)
23 | O=C(NCc1ccc(Cl)c(Cl)c1)C1CCCC1 | inactive
24 | CC(C)NC(=O)Cn1cc(C(=O)C2CC2)c2ccccc21 | inactive
25 | OCCn1ccc(-c2ccccc2OCc2ccc(F)cc2)n1 | inactive

Row | SMILES | Potency
26 | COC(=O)[C@]12CCCCC=C1N(CCC1=CCCCC1)C(=O)[C@H](CC(=O)NCCc1ccccc1OC)C2 | 39.8 µM (active)
27 | c1cn2c(NC3CCCC3)c(-c3ccc(N4CCOCC4)cc3)nc2cn1 | inactive
28 | O=C1c2cccnc2C(=O)N1Cc1ccc(F)cc1S(=O)(=O)NCc1ccco1 | inactive
29 | CCOC(=O)C1=C(C)N=c2s/c(=C/c3ccc(OCC(=O)O)cc3)c(=O)n2C1c1ccc(OC)cc1OC (stereo not given) | inactive
30 | CCn1cc(Cl)c(C(=O)Nc2cc(C(=O)OC)cc(C(=O)OC)c2)n1 | inactive
31 | COc1ccc2nc(NCCCNC(=O)c3cc(OC)c(OC)c(OC)c3)c(C#N)cc2c1 | inactive
32 | FC(F)(F)c1cc(CCN2CCNC[C@@H]2Cc2ccccc2)cc(C(F)(F)F)c1 | 25.1 µM (active)
33 | CCOc1ccc(Nc2nc3c(S(=O)(=O)c4cccc(Cl)c4)nnn3c3ccsc23)cc1 | inactive
34 | COc1ccc(OC)c(/C=C2\Oc3cc(OCC(=O)N4CC(O)C[C@H]4C(=O)O)ccc3C2=O)c1 (stereo not given in full) | inactive
35 | Cc1cccn2c(=O)c3cc(C(=O)NCc4ccco4)c(=N)n(C4CCCCC4)c3nc12 | inactive
36 | CC(=O)Nc1ccc(NC(=O)CCC(=O)Oc2ccc(C)cc2)cc1 | inactive
37 | Nc1c(C(=O)NCC2CCCO2)c2nc3ccccc3nc2n1-c1ccccc1 (stereo not given) | inactive
38 | Cc1cc(C)c2c(N)c(C(=O)NN3CC(=O)N(c4cccc(Cl)c4)CC3=O)sc2n1 | inactive
39 | Cc1ccc(OCCNC(=O)c2ccccc2F)cc1 | inactive
40 | Cc1cc(C)c(S(=O)(=O)Nc2cccc(C(=O)O)c2)cc1S(=O)(=O)Nc1cccc(C(=O)O)c1 | inactive
41 | O=C(Nc1cccnc1)Nc1cccc(F)c1 | inactive
42 | Cn1c(N)c(C(=O)N/N=C/c2ccccc2)sc1=S | inactive
43 | COc1cccc(/C=N/NC(=S)Nc2cccc(C(=O)O)c2)c1O | inactive
44 | CCOC(=O)C1CCN(C(c2ccc(OC)c(OC)c2)c2sc3nc(C)nn3c2O)CC1 (stereo not given) | inactive
45 | CCOC(=O)[C@]12Cc3c(cc(OC)c(OC)c3OC)[C@H]1N(CCC(=O)OC)C(=O)c1cc(OC)ccc12 | 22.4 µM (active)
46 | Cc1cccc(/N=c2\oc3cc(O)ccc3cc2C(N)=O)c1 | inactive
47 | CCOC(=O)c1sc2nc(C)cc(-c3ccccc3)c2c1N | inactive
48 | COc1ccc(C23CC4CC(CC(C4)C2)C3)cc1C(=O)NCCN(C)C | 22.4 µM (active)
49 | O=C(NCC1CCN(C(=O)c2ccc([N+](=O)[O-])cc2)CC1)c1ccc([N+](=O)[O-])cc1 | inactive
50 | C=C1CC(COc2cc(=O)oc3ccccc23)(c2ccccc2)OC1=O (stereo not given) | 39.8 µM (active)

Row | SMILES | Potency
51 | Cc1cc(C(=O)NNC(=O)c2ccc(C(F)(F)F)cc2)no1 | inactive
52 | Cc1ccc(-c2cc(-c3ccco3)c(C#N)c(O)n2)cc1 | inactive
53 | Cc1cccc(NC(=O)CSc2cccc3cccnc23)c1 | 44.7 µM (active)
54 | c1ccc(-c2cc(NCCN3CCCCC3)c3ccccc3n2)cc1 | 20 µM (active)
55 | C/C(=N\NC(=S)Nc1cccc(C)c1)c1cc2ccccc2o1 | inactive
56 | CC1C(=O)C(C)C(c2cc(Cl)ccc2O)NC1c1cc(Cl)ccc1O (stereo not given) | 39.8 µM (active)
57 | O=C(OCn1ncc(Cl)c(Cl)c1=O)c1ccccc1Cl | 15.8 µM (active)
58 | CCOc1cc(/C=N/NC(=O)c2ccc3c(c2)OCCO3)cc(Br)c1O | inactive
59 | Nc1c(C(=O)NCc2ccccc2)c2nc3ccccc3nc2n1CCCN1CCOCC1 | inactive
60 | CN(Cc1ccccc1)C(=O)c1ccc(S(=O)(=O)N(C)c2ccccc2)cc1 | inactive
61 | CC1CCc2nc(/C(C#N)=C/c3ccncc3)sc2C1 (stereo not given) | inactive
62 | COCCn1c(SCC(=O)NC2CCCCC2)nnc1-c1ccncc1 | inactive
63 | CC(C)(C)C(=O)Nc1ccc2nc(SCc3ccccc3)sc2c1 | 31.6 µM (active)
64 | CC(C)CC1c2[nH]c3ccccc3c2CCN1C(=O)CCC(=O)N(C)C (stereo not given) | inactive
65 | Cc1ccc(N2C(=O)/C(=C/NC3CCS(=O)(=O)C3)c3ccccc3C2=O)c(C)c1 (stereo not given) | inactive
66 | O=C(NCCO)c1ccc2nc(Cc3cccc(Cl)c3)oc2c1 | inactive
67 | COc1ccc(NC(=O)CN2CCN(c3ccccc3)CC2)cc1 | inactive
68 | COc1ccc(NC(=O)N(C)[C@H]2C[C@H]3c4[nH]c5ccc(-c6ccc(OC)cc6)cc5c4CCN3C[C@H]2[C@H](C)O)cc1 | 25.1 µM (active)
69 | Cc1nn(-c2ccccc2)c(N2CCCC2)c1/C=N/Nc1ccc(S(=O)(=O)Nc2ccccc2)cc1[N+](=O)[O-] | 31.6 µM (active)
70 | O=C(Nc1ccc(S(=O)(=O)Nc2nccs2)cc1)c1nn(-c2ccccc2)ccc1=O | inactive
71 | O=S(=O)(CCN1C=CC(C(F)(F)F)=NCC1)c1ccc(Cl)cc1Cl | inactive
72 | CCCCCn1nc(-c2ccccc2)c2nc3ccccc3nc21 | inactive
73 | Cc1ccc(/C=C(\NC(=O)c2ccc(C)cc2)c2n[nH]c(S)n2)cc1 | 25.1 µM (active)
74 | COc1ccccc1/N=c1\oc2cc(O)ccc2cc1C(N)=O | inactive
75 | COc1cccc(N2C(=O)C3CCCN3C2=S)c1 (stereo not given) | inactive

Row | SMILES | Potency
76 | O=C1[C@H](Cc2ccccc2)NCC=CC[C@@H](c2ccc(Cl)cc2)N1Cc1ccc(Cl)cc1 | 28.2 µM (active)
77 | Nc1ccc2c(c1)nc(O)c1cc(N)ccc12 | inactive
78 | Cc1ccccc1-c1ccc(/C=C2/SC(N3CCOCC3)=NC2=O)o1 | inactive
79 | CN(C)C(=O)c1coc2nc3ccccc3nc12 | inactive
80 | O=C(Nc1nc2ccc([N+](=O)[O-])cc2s1)c1ccc(S(=O)(=O)N2CCCc3ccccc32)cc1 | inactive
81 | CCS(=O)(=O)Nc1cc2c3c(c1)CCC(=O)N3CCC2 | inactive
82 | O=C(CN1C(=O)NC2(CCCCC2)C1=O)Nc1ccc2c(c1)CCC2 | 28.2 µM (active)
83 | O=C(c1cnn(-c2ccccc2)c1)c1cc(F)ccc1O | inactive
84 | COCCNC(=O)Cc1c(C)c2c(cc(C)c3c(C)coc32)oc1=O | inactive
85 | CCN1C(=O)c2cccc3c(Cl)ccc(c23)C1=O | inactive
86 | Oc1cc(NC2CCCCC2)nc(O)n1 | inactive
87 | C=CCn1cccc(/C=C/C(=O)c2ccc(C(C)(C)C)cc2)c1=S | 35.5 µM (active)
88 | N#Cc1ccc(C(=O)CSc2nnc(-c3ccc(C(F)(F)F)cn3)s2)cc1 | inactive
89 | CC(=O)Nc1nn(C)c2nc3ccc(C)cc3cc12 | inactive
90 | CCN(C(=O)c1ccco1)c1nc(-c2ccc(OC)cc2)cs1 | inactive
91 | O=C(O)c1ccc(Cn2cc(/C=C\[N+](=O)[O-])c3ccccc32)o1 | inactive
92 | COc1ccc(NC(=O)CSc2c3c(nc4cc(Cl)ccc24)CCCC3)cc1OC | 31.6 µM (active)
93 | Cc1ccc2sc(N(CCCN(C)C)C(=O)CCS(=O)(=O)c3ccccc3)nc2c1C | 22.4 µM (active)
94 | Cc1nnc(NC(=O)CSc2cn(CCNC(=O)c3ccccc3)c3ccccc23)s1 | inactive
95 | O=C1/C(=C/c2cccc(Cl)c2)CSc2sccc21 | inactive
96 | Cc1cccc(C2=NN(c3ccccc3)[C@H](CO)[C@H]2c2ccc(F)cc2)c1 | inactive
97 | CN(C)CCCNC(=O)C[C@H]1C[C@H](C(=O)N2CCOCC2)[C@@]2(CCC3CCCC3)c3[nH]c4cc(-c5ccco5)ccc4c3CCN2C1=O | 35.5 µM (active)
98 | COc1cccc(/C=C/C(=O)Nc2cccc(C(C)=O)c2)c1OC | inactive
99 | CCN1CCc2c(C#N)c(N3CCOCC3)nc(NCCO)c2C1 | inactive
100 | CCNc1nc(-c2sc(NC(=O)C(C)(C)C)nc2C)c(-n2cc(-c3ccccc3)nn2)s1 | 15.8 µM (active)

From ChEMBL document CHEMBL1201862, “PubChem BioAssay data set” (2004)
